Results reported in ChEMBL document CHEMBL4513216, “Probing the Open Global Health Chemical Diversity Library for Multistage-Active Starting Points for Next-Generation Antimalarials” (ACS Infect Dis, 2020).
About 2,100 (3.2%) of roughly 65,000 compounds showed an effect of 50% or more. The median lay at about -52%. This excerpt belongs to a sample that is enriched for strong results.

Tested on: Plasmodium falciparum
Assay: Screen against P. falciparum Asexual Blood Stage (ABS), at 5uM
Assay type: functional, Dd2
Conditions: tested at 5 uM

Compared with COc1cc2c(cc1CNCc1cccnc1-n1cccn1)OC(C)C2 (stereo not drawn), Cc1ccc2c(c1)C(NCc1nccn1Cc1ccccc1)CCCO2 (stereo not drawn) is higher in INHIBITION: 20.8% for the first, 35.8% for the second.

First: COc1cccc(COCC(=O)N2CCCC2Cn2cccn2)c1 (stereo not drawn)
Second: O=C(c1cccc(-n2cccn2)c1)N1CCCOC(Cn2cccn2)C1 (stereo not drawn)
The INHIBITION of the first is higher: -10.1% for the first, -33.9% for the second.

Going from COCc1ccccc1NCc1csc(NC(C)=O)n1 to CCC(NCc1ccccn1)c1ccccc1OCC(=O)NC (stereo not drawn), the INHIBITION rises from -51.9% to -27.1%.

First: CCCN1CCC(c2nc3ccc(NCc4cccnc4)cn3n2)CC1
Second: O=C1N(Cc2cccnc2)CCC12CCCN(c1ncccn1)C2 (stereo not drawn)
The INHIBITION of the first is higher: -28.7% for the first, -123% for the second.

Compared with O=C(c1ccc(Cl)cc1)N1CCC(N2CCNC2=O)CC1, CCN(C)C1COC2(CCN(C(=O)c3ccc(Cl)cc3)CC2)C1 (stereo not drawn) is higher in INHIBITION: -169% for the first, 2.64% for the second.

Going from CC1(C)[C@@H]2CC=C(CN3CCCn4nc(C(=O)O)cc4C3)[C@H]1C2 to O=C(CSCC1CC1)N1CCCN(c2ccc(F)cc2)CC1, the INHIBITION falls from -37.3% to -42.8%.

First: COCCNc1nnc(S(=O)(=O)CCC(C)(C)C#N)s1
Second: COCCNc1ncnc2c1CCN(C(=O)CC1CCC(=O)N1)CC2 (stereo not drawn)
The INHIBITION of the first is lower: -77.6% for the first, -36% for the second.

Compared with CCn1nc(C)c2nc(C(C)C)nc(NCCc3ccc(O)cc3)c21, CSc1ccc(CNc2n[nH]c(C)n2)cc1 is lower in INHIBITION: -3.69% for the first, -43.7% for the second.

Going from Cc1c(-c2cc(C(F)(F)F)nc(N3CCC(N)CC3)n2)cnn1C to CCn1ncc(-c2cc(C(F)(F)F)nc(N3CCC(N)CC3)n2)c1C, the INHIBITION rises from 22.7% to 65.2%.

First: Cc1ccc(-c2cc(C(F)(F)F)nc(N3CCOCC3)n2)s1
Second: Cn1cc(CCCN2CCCC(c3cc(C(F)(F)F)[nH]n3)C2)cn1 (stereo not drawn)
The INHIBITION of the first is lower: -17.2% for the first, 33.1% for the second.

First: CCOC(=O)N1CCN(C(=O)c2cc(OCC)c3ccoc3c2)CC1
Second: CCC(NC(=O)c1ccco1)c1ccccc1OCC(=O)N1CCCC1 (stereo not drawn)
The INHIBITION of the first is lower: -79% for the first, -51.4% for the second.

First: COc1cc(C(=O)Nc2nc(C)no2)ccc1OC(F)F
Second: CCc1noc(C(C)N(C)CC(=O)Nc2ccc(Cl)c(C(F)(F)F)c2)n1 (stereo not drawn)
The INHIBITION of the first is higher: -35.8% for the first, -75.8% for the second.

Going from Cc1cnn(CC2CN(Cc3cccc(OC(C)C)c3)CCO2)c1 (stereo not drawn) to Cc1noc(C)c1CN1CCO[C@H]2CN(Cc3cccc(F)c3)C[C@H]21, the INHIBITION falls from 35.5% to -32.1%.

First: O=C(NC1CCC1)[C@H]1C[C@H]2CN(CC3CC3)C[C@@H]1O2
Second: COc1ccccc1CC1CCCN(CC(=O)NC2CC2)C1 (stereo not drawn)
The INHIBITION of the first is lower: -98% for the first, 16.1% for the second.

Going from O=C(c1cccc(-n2cccn2)c1)N1CCCOC(CN2CCCC2)C1 (stereo not drawn) to NCC1CN(C(=O)c2cccc(-n3cccn3)c2)CCO1 (stereo not drawn), the INHIBITION falls from 53.4% to -21.2%.

Compared with COc1ccc(-n2cnnc2SCC(=O)N(C)C(C)C)cn1, COc1ccc(-n2cc(CCO)cn2)cc1C is lower in INHIBITION: -60.2% for the first, -136% for the second.

Going from CCOC(=O)N1CCc2ccccc2C12CCNCC2 to COCC(=O)N1CCc2ccccc2C12CCNCC2, the INHIBITION falls from 54.6% to -52%.

First: O=C(C1CC1)N1CCc2ccccc2C12CCNCC2
Second: C[C@@H]1CN(C2(C(=O)N3CCNCC3)Cc3ccccc3C2)C[C@H](C)O1
The INHIBITION of the first is lower: -55.8% for the first, 63.4% for the second.

Going from Cc1cc(-c2cnc(N3CCNC(=O)C3)nc2-c2ccncc2)on1 to Cc1ccc(N2CCC3(CN(Cc4ccncc4)CCC3(F)F)C2)nn1 (stereo not drawn), the INHIBITION rises from -43.2% to -5.89%.

Compared with CCc1nc(C)c(C(=O)N2C[C@@H](C(=O)O)[C@H](C3CC3)C2)s1, Cc1nc2ccccn2c1CC(=O)N[C@@H]1CC[C@@H](N2CCOCC2)[C@@H]1O is higher in INHIBITION: -112% for the first, -72.5% for the second.

Compared with COCCN(C)C[C@H]1C[C@H](CO)CN(C(=O)c2ccc(=O)n(C)c2)C1, COCC(=O)N1Cc2ccnn2CC(COCCN(C)C)C1 (stereo not drawn) is higher in INHIBITION: -100% for the first, -13.6% for the second.

Going from CCC(NCc1ccccc1)c1ccccc1OCC(=O)NC (stereo not drawn) to CNC(=O)CN1CCCC(Cc2ccccc2OC)C1 (stereo not drawn), the INHIBITION falls from 65.6% to 61.9%.

First: CC(Cn1cncn1)NC(=O)N1CC2(CCCC2)c2ccccc21 (stereo not drawn)
Second: CC(C)NC(=O)N1CCC2(CC1)C(=O)NCCN2Cc1ccccc1
The INHIBITION of the first is higher: -89% for the first, -105% for the second.

Compared with N#CC1(NC(=O)Cc2cc(Cl)c3c(c2)OCCO3)CCC1, Cc1cc2c(cc1C)C(NC1CC1)CCCO2 (stereo not drawn) is higher in INHIBITION: -75% for the first, -3.02% for the second.

Compared with O=C(c1cocn1)N1CC[C@H]2OCC[C@@]2(COc2ncccc2F)C1, C[C@@H]1CN(C2(C(=O)N3CCOCC3)Cc3ccccc3C2)C[C@H](C)O1 is higher in INHIBITION: -34.6% for the first, -22.3% for the second.

First: CC(C)n1c(C2CCCN(CC(N)=O)C2)nc2ccccc21 (stereo not drawn)
Second: CC(C)n1c(C2CCCN(CCS(C)(=O)=O)C2)nc2ccccc21 (stereo not drawn)
The INHIBITION of the first is higher: -23.5% for the first, -69.9% for the second.

Going from CC(C)OCCCN1CCCC(c2nc3ccccc3n2C(C)C)C1 (stereo not drawn) to COc1ccccc1CN1CCCC(Cc2nccnc2N)C1 (stereo not drawn), the INHIBITION rises from 56% to 62.1%.

Going from Cc1ccnc(NC(=O)CCc2cnn(C)c2C)c1 to Cc1nccc(NCc2cncc3c2CCN(S(C)(=O)=O)C3)n1, the INHIBITION falls from -26.3% to -102%.

First: CC(C)CSCCCNC(=O)C1CCC1
Second: CS(=O)(=O)N1CC[C@H]2O[C@H](C(=O)NCCc3ccccn3)CC[C@H]21
The INHIBITION of the first is higher: -47.5% for the first, -48.2% for the second.

Compared with CCN(CC1CCOC1)S(=O)(=O)Cc1ccccc1Cl (stereo not drawn), CCN(CC1CCOC1)S(=O)(=O)Cc1cc(Cl)ccc1OC (stereo not drawn) is higher in INHIBITION: -53.1% for the first, 59.1% for the second.

First: COc1ccc(Cl)cc1CCNC(=O)N(C)CC1CCOC1 (stereo not drawn)
Second: CNC(=O)NC(=O)CN1CCCC(Cc2ccccc2OC)C1 (stereo not drawn)
The INHIBITION of the first is lower: -102% for the first, -87.4% for the second.

Compared with CN1CCCCC12CCN(C(=O)c1cccn1C)CC2, CN(C)CCN1CCCC12CCN(C(=O)c1ccco1)CC2 is higher in INHIBITION: -27% for the first, 33.9% for the second.

Compared with CC(=O)N1CCC2(CCCN(C(=O)CCN3CCCCC3)C2)C1 (stereo not drawn), CC(=O)N1CCOC2(CCCN(C(=O)CCN3CCCCC3)C2)C1 (stereo not drawn) is higher in INHIBITION: -141% for the first, 56% for the second.

Compared with CC(=O)N1CCCC2(C1)CN(C(=O)C1CCCCC1)CCO2 (stereo not drawn), CNC(=O)CN1CCOCC2(CCCN(Cc3ccoc3)C2)C1 (stereo not drawn) is higher in INHIBITION: -104% for the first, 33.7% for the second.

Compared with Nc1cc(-c2cccs2)nn(CC(=O)N2CCc3ccccc32)c1=O, Cc1cc(C)n(CC(C)NCCN2CCc3ccccc32)n1 (stereo not drawn) is higher in INHIBITION: -13.9% for the first, 54.7% for the second.

First: Cc1cc(C)n(CC(C)NCCn2nc(C)c(Cl)c2C)n1 (stereo not drawn)
Second: Cc1ccnc(NCCCN2CCc3ccccc32)n1
The INHIBITION of the first is lower: -48.1% for the first, 19.8% for the second.

Compared with N#CC1(C(=O)N2C[C@@H]3CC[C@H]2CN(Cc2cscn2)C3)CCOCC1, Fc1ccc(CN2C[C@@H]3OCCN(CC4CCCO4)[C@@H]3C2)cc1 (stereo partly drawn) is higher in INHIBITION: -81.2% for the first, -2.84% for the second.

First: COc1cc(F)c(NCc2nc3ccccc3n2C)cc1OC
Second: COc1cccc(OCCc2nc3c(cc2C(N)=O)CCC3)c1
The INHIBITION of the first is lower: -381% for the first, -58.5% for the second.

First: Nc1nccnc1CC1CCCN(Cc2ccnc3ccccc23)C1 (stereo not drawn)
Second: Nc1nccnc1CC1CCCN(Cc2cccc3[nH]ccc23)C1 (stereo not drawn)
The INHIBITION of the first is lower: -53.7% for the first, 19.4% for the second.

Going from CCN1CCN(c2ccccc2NC(=O)N(C)C2CCSC2)CC1 (stereo not drawn) to C[C@@H]1CN(C2(C(=O)N3CCSCC3)Cc3ccccc3C2)C[C@H](C)O1, the INHIBITION falls from 37.6% to -238%.

Compared with CN(C)Cc1noc2c1CN(Cc1ccc[nH]1)CC2, Cc1noc(C)c1CN1CCO[C@H]2CN(Cc3ccc(F)cc3)C[C@H]21 is higher in INHIBITION: -77.5% for the first, 55.3% for the second.

Going from Cc1ccc2c(c1)C(NCc1nnc3n1CCCCC3)CCCO2 (stereo not drawn) to Cc1ccc2c(c1)C(NC1CCN(C)CC1)CCCO2 (stereo not drawn), the INHIBITION rises from -74.6% to 66.8%.

Compared with Cc1ccc2c(c1)OCCCC2NC1CCN(C)CC1 (stereo not drawn), Cc1ccc2c(c1)OC(C)(C)CC2NC(=O)C1CCN(C)CC1 (stereo not drawn) is lower in INHIBITION: 50.3% for the first, 30.2% for the second.

Going from Cc1nc(CN2CCCC(N(C)CC3CCCC3)C2)no1 (stereo not drawn) to CN(C)CCN1CCCC12CCCN(Cc1ccoc1)C2 (stereo not drawn), the INHIBITION rises from -42.4% to 68.1%.

Going from CCc1nc(C2CCCN2CCCc2nc3ccccc3o2)no1 (stereo not drawn) to c1ccc(-n2cc(CN3CCCC3Cn3cncn3)nn2)cc1 (stereo not drawn), the INHIBITION rises from -157% to -14%.

Going from NCc1ccccc1Sc1ccc(O)cc1 to Cc1ccc(CN2CCCC3(CCN(Cc4ccoc4)CC3)C2)cc1, the INHIBITION rises from 56.7% to 79.8%.

First: CN(C)CCNC(=O)c1cc(-c2cnc(N3CCCC3)nc2)cn1C
Second: CCN(C)CC(=O)N1CCc2nc(NC)nc(C(=O)N3CCCC3)c2C1
The INHIBITION of the first is lower: -123% for the first, -14.4% for the second.

First: CC(Cn1ccnc1)NC(=O)N1CCN(Cc2ccsc2)CC1 (stereo not drawn)
Second: CC(Cn1cccn1)NC(=O)N1CCN(Cc2ccsc2)CC1 (stereo not drawn)
The INHIBITION of the first is higher: 58.4% for the first, -55.3% for the second.

Compared with CC(Cn1ccnc1)NC(=O)N1CCN(Cc2ccncc2)CC1 (stereo not drawn), Cc1ccc(CN2CCC3(CCCN(C(=O)N(C)C)C3)C2)cc1 (stereo not drawn) is higher in INHIBITION: -125% for the first, -59.2% for the second.

Going from NC(=O)c1c(-c2ccc(Cl)cc2Cl)csc1NC(=O)CCCC(=O)O to CC(=O)Nc1c(C)noc1C=Cc1ccc(S(=O)(=O)N2CCCC2)cc1, the INHIBITION rises from -162% to 11.8%.

First: O=C1CC2(CCN(Cc3ccoc3)CC2)CN1Cc1cc(F)cc(F)c1
Second: O=C1CC2(CCN(Cc3ncc[nH]3)CC2)CN1Cc1cc(F)cc(F)c1
The INHIBITION of the first is higher: 56.5% for the first, -147% for the second.

Going from CN(C)CCN1CCCC12CCCN(Cc1ccco1)C2 (stereo not drawn) to CN(C)CCN1CCO[C@H]2CN(Cc3cnn(C)c3)C[C@H]21, the INHIBITION falls from -71.8% to -88.4%.

First: O=C1CC2(CCN(CCO)CC2)CN1Cc1cc(F)cc(F)c1
Second: Fc1ccc(CN2C[C@@H]3OCCN(CCN4CCCC4)[C@@H]3C2)cc1
The INHIBITION of the first is higher: 19.3% for the first, -70.3% for the second.

Going from CC1CCCN(S(=O)(=O)NCCNC(=O)c2ncccc2O)C1 (stereo not drawn) to CCS(=O)(=O)N1CCC2(CC1)CN(c1ccsc1)C(=O)CO2, the INHIBITION rises from -122% to -0.697%.

First: COc1ccc(-c2nc(CCNC(=O)NC3CCC(O)CC3)co2)cc1 (stereo not drawn)
Second: COc1ccc(CN2C[C@@H]3OCCN(CC4CCCO4)[C@@H]3C2)cc1 (stereo partly drawn)
The INHIBITION of the first is higher: -13.7% for the first, -115% for the second.

Going from COc1ccc(CN2C[C@@H]3OCCN(CCN4CCCC4)[C@@H]3C2)cc1 to COc1ccc(CN2C[C@@H]3OCCN(CCN(C)C)[C@@H]3C2)cc1, the INHIBITION rises from 64% to 66.9%.

Work on COc1ccc(CN2C[C@@H]3OCCN(C)[C@@H]3C2)cc1 yielded an INHIBITION of -42.1%.
